Records with an inconclusive call do not appear. Activity calls are given as the source filed them. Calls come from the whole dose curve; as a rule, active = well fitted inhibition curve with a large enough effect; inconclusive = small, poorly fitted or top-dose-only effect, or effect the other way; inactive = no such curve, though single readings can be large or run the other way.

Nuclear receptor ROR-gamma (Mus musculus), sequence (P51450 whole entry, looked up, the tested form may be a part): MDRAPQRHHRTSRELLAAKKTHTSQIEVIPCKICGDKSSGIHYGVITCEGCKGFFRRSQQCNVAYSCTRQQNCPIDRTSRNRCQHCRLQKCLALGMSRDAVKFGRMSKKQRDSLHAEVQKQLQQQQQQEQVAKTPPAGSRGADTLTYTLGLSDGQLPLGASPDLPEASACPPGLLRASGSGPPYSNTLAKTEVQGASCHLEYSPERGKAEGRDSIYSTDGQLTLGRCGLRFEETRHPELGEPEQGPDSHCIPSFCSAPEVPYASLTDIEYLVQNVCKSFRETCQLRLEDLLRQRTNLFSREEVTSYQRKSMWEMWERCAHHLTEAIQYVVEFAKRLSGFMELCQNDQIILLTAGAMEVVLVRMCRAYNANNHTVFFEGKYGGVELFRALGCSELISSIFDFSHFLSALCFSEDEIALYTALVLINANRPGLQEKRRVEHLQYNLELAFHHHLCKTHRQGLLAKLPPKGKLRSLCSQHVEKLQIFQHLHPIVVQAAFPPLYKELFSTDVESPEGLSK

This experiment concerns the target Nuclear receptor ROR-gamma (Mus musculus) (UniProt P51450). In words: Concentration response confirmation assay for inhibitors of ROR gamma transcriptional activity. The settings on record: Drosophila S2 Gal4-RORgamma UAS-luciferase, 20 h; series mostly up to 46.1 µM; activity change, negative = inhibition: at the top concentration. The source says:
NIH Molecular Libraries Probe Production Network [MLPCN] NIH Chemical Genomics Center [NCGC] MLPCN Grant: R03 DA026211-01 Assay Provider: Dan Littman, New York University Assay Overview: The retinoic acid-related orphan receptor (ROR) gamma is a transcription factor that has a central role in the differentiation of Th17 cells, a subset of T helper cells that secrete the inflammatory cytokines IL-17, IL-17F, and IL-22. Th17 cells have been implicated in graft versus host disease, autoimmune disease and asthma. ROR gamma is induced in naive T helper cells in the presence of TGF-beta combined with IL-6, IL-21, or IL-23, and thereafter directs the expression of the Th17 lineage cytokines. To study the mechanism of action of ROR gamma, an insect cell-based assay was screened. This Drosophila Schneider cell line was stably transfected with two vectors: a gene expressing a fusion of the Gal4 DNA binding domain and ROR gamma transactivation domain under the control of the metallothionine promoter and a Photinus luciferase reporter regulated by the Gal4 binding site enhancer, UAS. […] Small molecule inhibitors of ROR gamma activity are detected by a decrease in luciferase reporter activity.
Assay Protocol Summary: For screening, 600 cells in 4 uL/well were dispensed into white solid 1536-well plates (Grenier) using a solenoid-based dispenser. Following transfer of 23 nL compound or DMSO vehicle by a pin tool, the plates were incubated 1 hr at ambient temperature, and 1 uL/well copper sulfate (700 uM final concentration) was added. The plates were centrifuged 15 s at 1000 RPM and incubated 20 hr at ambient temperature. After addition of 1.5 uL Photinus luciferase detection reagent, the plates were incubated 10 min at ambient temperature and then read by an ViewLux (Perkin Elmer) to detect luminescence. Keywords: NIH Roadmap, MLPCN, MLI, MLSMR, qHTS, NCGC, qHTS, nuclear hormone receptor, retinoic acid-related orphan receptor, ROR gamma
For `Cc1cc(C)c2sc(NC(=O)c3ccc(N4C(=O)CCC4=O)cc3)nc2c1`, the Potency was 0.0705 µM (active).
On to `CCOc1ccc(C(=O)Nc2nc3ccccc3[nH]2)cc1OCC`, for which the Potency was 11.2 µM (active).
Still for that read-out and setting: with `O=C(NC(=S)Nc1nc(-c2ccccc2)cs1)c1cncc(Br)c1` the figure was 3.15 µM (active); with `Cc1nn(-c2ccccc2)c(C)c1C(=O)Nc1nnc(-c2ccco2)o1`, 0.996 µM (active).
Regarding `COc1ccc(C(=O)Nc2ccc(NC(=O)c3cccs3)cn2)cc1`, the “activity change, negative = inhibition” value is -1.79% (inactive).
As to `CC(=O)c1cccc(N(CC(=O)Nc2ccccc2C(=O)N2CCCC2)S(C)(=O)=O)c1`, the “activity change, negative = inhibition” value was 0.355% (inactive).
With `CCOC(=O)c1sc(NC(=O)c2ccc(S(=O)(=O)N(C)C)cc2)nc1C`, the Potency is 0.0791 µM (active).
Regarding `CCn1cc(C(=O)O)c(=O)c2cc(F)c(N3CCN(C(=S)NC(=O)c4ccccc4C)CC3)cc21`, the “activity change, negative = inhibition” value is -24.2% (inactive).
As to `CC(C)(C)S(=O)(=O)c1cnc2c(-c3ccsc3)cnn2c1N`, the Potency is 22.3 µM (active).
Take `CCOC(=O)c1sc(NC(=O)c2cc3c(s2)CCC(C)C3)nc1C` (stereo not given): the Potency was 0.0996 µM (active).
In the case of `Cc1sc2ncnc(Sc3nnc4sc5ccccc5n34)c2c1C`, the “activity change, negative = inhibition” value was -0.98% (inactive).
Take `COc1cccc2cc(-c3n[nH]c(=S)n3C)oc12`: the Potency is 15.8 µM (active).
In the case of `COC(=O)c1ccc(OCC(=O)c2ccc(O)cc2O)cc1`, the Potency was 0.125 µM (active).
For the compound `CCOC(=O)Cc1ccc(NC(=O)c2ccc(C(C)(C)C)cc2)cc1`, the “activity change, negative = inhibition” value was 50.4% (inactive).
Turning to `O=C(/C=C/c1ccc(S(=O)(=O)N2CCOCC2)cc1)NC(=S)Nc1ccc(N2CCOCC2)cc1`, the Potency was 9.96 µM (active).
Turning to `COc1ccc2nc(N3C(=O)CNC3=S)sc2c1`, the Potency is 1.99 µM (active).
As to `Cc1ccc2nc(-c3ccc(NC(=O)COC(=O)c4ccc(=O)[nH]c4)cc3)sc2c1`, the Potency was 1.41 µM (active).
On the same count and under the same terms, with `Oc1ccccc1-c1cc(-c2ccc3c(c2)OCCO3)n[nH]1` the figure was 11.2 µM (active).
On to `COc1ccc(C(C#N)N2N=C(C)CC2c2ccccc2)cc1` (stereo not given), for which the “activity change, negative = inhibition” value is 7.28% (inactive).
`Cc1ccccc1NC(=O)CCN1CCN(C)CC1`: the “activity change, negative = inhibition” value was 8.95% (inactive).
In the case of `COc1cc(C2c3cc4c(cc3C(OC3OC5COC(c6cccs6)OC5C(O)C3O)C3COC(=O)C23)OCO4)cc(OC)c1O` (stereo not given), the Potency is 4.99 µM (active).
With `Cc1ccc(OCCn2cc(C(=S)N3CCCC3)c3ccccc32)cc1C`, the Potency was 12.5 µM (active).
Regarding `COC(=O)c1ccc2nc(Nc3nc4ccc(F)cc4s3)sc2c1`, the Potency was 0.315 µM (active).
As to `CCN(CC(=O)Nc1ccc2c(c1)CCC2)Cc1nc2ccccc2c(=O)[nH]1`, the Potency is 8.88 µM (active).
For the compound `c1ccc(Cn2c(-c3ccccc3)c[n+]3c2SCCC3)cc1`, the “activity change, negative = inhibition” value is 22.7% (inactive).
In the case of `O=C(NCC1CCCO1)C(C(=O)c1ccccc1)n1ccccc1=O` (stereo not given), the “activity change, negative = inhibition” value was -18.7% (inactive).
With `Cc1cc(C)nc(-n2nc(C)cc2NC(=O)c2ccc(F)cc2F)n1`, the Potency is 0.996 µM (active).
Regarding `C=C(C)c1cccc(C(C)(C)NC(=O)N2CCN(CC)CC2)c1`, the “activity change, negative = inhibition” value was -10.7% (inactive).
For `COc1ccc(-n2ncc(Cl)c(Cl)c2=O)cc1`, the Potency is 8.88 µM (active).
Regarding `CCc1ccc(-c2nc(CSCC(=O)NC3CC3)c(C)o2)cc1`, the Potency was 3.97 µM (active).
As for `COc1ccc(OC)c(/C=C2\SC(=S)N(C(C(=O)O)c3ccccc3)C2=O)c1` (stereo not given), the “activity change, negative = inhibition” value was 13.7% (inactive).
Consider `CCN1C(=O)/C(=C/c2ccc(N3CCCC3)cc2)NC1=S`, for which the Potency was 6.28 µM (active).
The same measure, in the same setting: with `O=S(=O)(NCc1ccccn1)C(F)(F)F` the figure was 7.05 µM (active); with `Cc1ccc(Oc2nc(-c3ccccn3)nc3ccccc23)cc1`, 0.396 µM (active); with `COc1ccc(OCC(=O)NNc2nc3ccccc3s2)cc1`, 14.1 µM (active).
On the same count and under the same terms, with `Cc1cc(NCc2ccccn2)n2ncc(-c3ccc(Cl)cc3)c2n1` the figure was 0.199 µM (active).
On to `Fc1cccc2sc(Nc3nnc(-c4ccco4)o3)nc12`, for which the Potency was 1.99 µM (active).
Same read-out and setting: with `S=c1nc(COc2ccccc2)[nH]c2ccccc12` the figure was 6.28 µM (active).
For `Cc1cc(-c2ccccc2)nc(N2CCC(C(=O)NCc3ccccc3Cl)CC2)n1`, the “activity change, negative = inhibition” value was -6.36% (inactive).
On to `CN(Cc1nc2ccccc2c(=O)[nH]1)Cc1nc2ccsc2c(=O)[nH]1`, for which the Potency is 1.41 µM (active).
